Results as given in the supplement of paper PMC10037445.
Where “and” joins values, the source holds several entries; their conditions need not be identical. Identical values can stand only once. Whole data set: some 2,900 compounds, median “NF-kB SEAP reporter activity, fold change vs agonist alone” near 0.99, cut for the highest 2% near 2.6. This is one part of a sample in which the highest values are shown more often than they occur.

Tests used:
[1] = tested on: RAW-Dual; test: NF-kB SEAP reporter activity, fold change vs agonist alone; higher = enhanced NF-kB activity
In short: (§1)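 Reporter activity is given as fold change relative to agonist-alone wells. To measure it, 50 nL of library stock was pin-tooled onto RAW-Dual macrophages (50,000 cells/well, DMEM, 384-well plates), a PRR agonist followed 1 h later, and cells stayed at 37 °C, 5% CO2. Twenty hours on, supernatant was assayed for IRF (QuantiLuc luminescence) and NF-κB (QuantiBlue, 620 nm absorbance), and wells under 70% of agonist-control IncuCyte confluency in both mask sets were marked cytotoxic.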

[2] = tested on: RAW-Dual; test: NF-kB SEAP reporter activity, fold change vs agonist alone; cytotoxicity flag (confluency mask): not cytotoxic; higher = enhanced NF-kB activity
In short: as §1

[3] = tested on: RAW-Dual; test: NF-kB SEAP reporter activity, fold change vs agonist alone; cytotoxicity flag (confluency mask): cytotoxic (confluency <70% of control); higher = enhanced NF-kB activity
In short: as §1

[4] = library stock concentration (final ~1000-fold dilution): 10 mM, cytotoxicity flag (confluency mask): not cytotoxic, agonist: Imiquimod (TLR7) […]
[5] = library stock concentration (final ~1000-fold dilution): 10 mM, cytotoxicity flag (confluency mask): not cytotoxic, agonist: MPLA (TLR4) […]
[6] = agonist: ODN 1826 (TLR9) 0.5 ug/mL
[7] = agonist: Pam2CSK4 (TLR2/6) 0.1 ug/mL
[8] = agonist: Pam3CSK4 (TLR2/1) 0.1 ug/mL
[9] = library stock concentration (final ~1000-fold dilution): 10 mM, cytotoxicity flag (confluency mask): cytotoxic (confluency <70% of control), agonist: Imiquimod (TLR7) […]
[10] = library stock concentration (final ~1000-fold dilution): 10 mM, cytotoxicity flag (confluency mask): cytotoxic (confluency <70% of control), agonist: MPLA (TLR4) […]

Cc1nnc(C(C)C)n1C1CC2CCC(C1)N2CCC(NC(=O)C1CCC(F)(F)CC1)c1ccccc1 (centres undefined)
NF-kB SEAP reporter activity [1, 4]: 0.968 | NF-kB SEAP reporter activity [1, 5]: 1

Cc1nnc(C(C)C)n1C1CC2CCC(C1)N2CCC(NC(=O)C1CCC(F)(F)CC1)c1ccccc1 (centres undefined) (library stock concentration (final ~1000-fold dilution): 10 mM)
NF-kB SEAP reporter activity ([2]; agonist: LPS (TLR4) 0.1 ug/mL): 0.973 | NF-kB SEAP reporter activity [2, 6]: 1.04 | NF-kB SEAP reporter activity [2, 7]: 1.06 | NF-kB SEAP reporter activity [2, 8]: 1.11

O=C(/C=C/c1ccccc1)NC(NC(=S)Nc1cccc2cccnc12)C(Cl)(Cl)Cl (centres undefined) (library stock concentration (final ~1000-fold dilution): 10 mM)
NF-kB SEAP reporter activity ([2]; agonist: LPS (TLR4) 0.1 ug/mL): 0.779 | NF-kB SEAP reporter activity [2, 6]: 0.429 | NF-kB SEAP reporter activity [2, 7]: 0.288 | NF-kB SEAP reporter activity [2, 8]: 0.388

O=C(NC(NC(=S)Nc1ccc(F)c([N+](=O)[O-])c1)C(Cl)(Cl)Cl)C(c1ccccc1)c1ccccc1 (centres undefined) (library stock concentration (final ~1000-fold dilution): 10 mM)
NF-kB SEAP reporter activity ([3]; agonist: LPS (TLR4) 0.1 ug/mL): 0.182 | NF-kB SEAP reporter activity [3, 6]: 0.493 | NF-kB SEAP reporter activity [3, 7]: 0.146 | NF-kB SEAP reporter activity [3, 8]: 0.135

O=C(/C=C/c1ccccc1)NC(NC(=S)Nc1cccc2cccnc12)C(Cl)(Cl)Cl (centres undefined)
NF-kB SEAP reporter activity [1, 4]: 0.628 | NF-kB SEAP reporter activity [1, 5]: 0.833

O=C(NC(NC(=S)Nc1ccc(F)c([N+](=O)[O-])c1)C(Cl)(Cl)Cl)C(c1ccccc1)c1ccccc1 (centres undefined)
NF-kB SEAP reporter activity [1, 9]: 0.707 | NF-kB SEAP reporter activity [1, 10]: 0.521

O=C(/C=C/c1ccccc1)NC(NC(=S)Nc1ccc(Cl)cc1)C(Cl)(Cl)Cl (centres undefined) (library stock concentration (final ~1000-fold dilution): 10 mM)
NF-kB SEAP reporter activity ([3]; agonist: LPS (TLR4) 0.1 ug/mL): 2.64 | NF-kB SEAP reporter activity [3, 6]: 1.22 | NF-kB SEAP reporter activity [3, 7]: 0.494 | NF-kB SEAP reporter activity [3, 8]: 0.809

O=C(/C=C/c1ccccc1)NC(NC(=S)Nc1ccc(Cl)cc1)C(Cl)(Cl)Cl (centres undefined)
NF-kB SEAP reporter activity [1, 9]: 1.03 | NF-kB SEAP reporter activity [1, 10]: 2.18

Cc1cc2c(C(=O)NCC(C)c3ccccc3)c(O)c(O)cc2c(O)c1-c1c(C)cc2c(C(=O)NCC(C)c3ccccc3)c(O)c(O)cc2c1O (centres undefined) (library stock concentration (final ~1000-fold dilution): 10 mM)
NF-kB SEAP reporter activity ([2]; agonist: LPS (TLR4) 0.1 ug/mL): 4.28 | NF-kB SEAP reporter activity [2, 6]: 2.93 | NF-kB SEAP reporter activity [2, 7]: 0.803 | NF-kB SEAP reporter activity [2, 8]: 1.62

Cc1cc2c(C(=O)NCC(C)c3ccccc3)c(O)c(O)cc2c(O)c1-c1c(C)cc2c(C(=O)NCC(C)c3ccccc3)c(O)c(O)cc2c1O (centres undefined)
NF-kB SEAP reporter activity [1, 4]: 1.84 | NF-kB SEAP reporter activity [1, 5]: 2.27

N=C(N)Nc1nc(CSCCC(=N)NS(N)(=O)=O)cs1
NF-kB SEAP reporter activity [1, 4]: 0.918 | NF-kB SEAP reporter activity [1, 5]: 1

N=C(N)Nc1nc(CSCCC(=N)NS(N)(=O)=O)cs1 (library stock concentration (final ~1000-fold dilution): 10 mM)
NF-kB SEAP reporter activity ([2]; agonist: LPS (TLR4) 0.1 ug/mL): 1.03 | NF-kB SEAP reporter activity [2, 6]: 1.06 | NF-kB SEAP reporter activity [2, 7]: 1.25 | NF-kB SEAP reporter activity [2, 8]: 1.09

CN1CCCC1CCOC(C)(c1ccccc1)c1ccc(Cl)cc1.O=C(O)/C=C/C(=O)O (centres undefined)
NF-kB SEAP reporter activity [1, 4]: 1.7 | NF-kB SEAP reporter activity [1, 5]: 0.942

CN1CCCC1CCOC(C)(c1ccccc1)c1ccc(Cl)cc1.O=C(O)/C=C/C(=O)O (centres undefined) (library stock concentration (final ~1000-fold dilution): 10 mM)
NF-kB SEAP reporter activity ([2]; agonist: LPS (TLR4) 0.1 ug/mL): 1.32 | NF-kB SEAP reporter activity [2, 6]: 0.754 | NF-kB SEAP reporter activity [2, 7]: 0.873 | NF-kB SEAP reporter activity [2, 8]: 0.64

O=C(O)CCCN1CCC(OC(c2ccc(Cl)cc2)c2ccccn2)CC1.O=S(=O)(O)c1ccccc1 (centres undefined)
NF-kB SEAP reporter activity [1, 4]: 1.08 | NF-kB SEAP reporter activity [1, 5]: 1.03

O=C(O)CCCN1CCC(OC(c2ccc(Cl)cc2)c2ccccn2)CC1.O=S(=O)(O)c1ccccc1 (centres undefined) (library stock concentration (final ~1000-fold dilution): 10 mM)
NF-kB SEAP reporter activity ([2]; agonist: LPS (TLR4) 0.1 ug/mL): 1.04 | NF-kB SEAP reporter activity [2, 6]: 1.06 | NF-kB SEAP reporter activity [2, 7]: 1.01 | NF-kB SEAP reporter activity [2, 8]: 1.17

N#CC1CC2CC2N1C(=O)C(N)C12CC3CC(CC(O)(C3)C1)C2.O (centres undefined)
NF-kB SEAP reporter activity [1, 5]: 1.19

N#CC1CC2CC2N1C(=O)C(N)C12CC3CC(CC(O)(C3)C1)C2.O (centres undefined) (library stock concentration (final ~1000-fold dilution): 10 mM)
NF-kB SEAP reporter activity ([2]; agonist: LPS (TLR4) 0.1 ug/mL): 1.27 | NF-kB SEAP reporter activity [2, 6]: 1.44 | NF-kB SEAP reporter activity [2, 7]: 1.71 | NF-kB SEAP reporter activity [2, 8]: 1.75

O.c1cnc2c(c1)ccc1cccnc12 (library stock concentration (final ~1000-fold dilution): 10 mM)
NF-kB SEAP reporter activity ([2]; agonist: LPS (TLR4) 0.1 ug/mL): 2.48 | NF-kB SEAP reporter activity [2, 6]: 1.17 | NF-kB SEAP reporter activity [2, 7]: 1.44 | NF-kB SEAP reporter activity [2, 8]: 2.06

O.c1cnc2c(c1)ccc1cccnc12
NF-kB SEAP reporter activity [1, 4]: 2.78 | NF-kB SEAP reporter activity [1, 5]: 2.1

O=C(O)c1ccc(O)c2ncccc12
NF-kB SEAP reporter activity [1, 4]: 1.05 | NF-kB SEAP reporter activity [1, 5]: 1.03

O=C(O)c1ccc(O)c2ncccc12 (library stock concentration (final ~1000-fold dilution): 10 mM)
NF-kB SEAP reporter activity ([2]; agonist: LPS (TLR4) 0.1 ug/mL): 1.21 | NF-kB SEAP reporter activity [2, 6]: 1.04 | NF-kB SEAP reporter activity [2, 7]: 0.998 | NF-kB SEAP reporter activity [2, 8]: 1.4

N#Cc1ncccn1 (library stock concentration (final ~1000-fold dilution): 2 mM)
NF-kB SEAP reporter activity ([2]; agonist: LPS (TLR4) 0.1 ug/mL): 1.32 | NF-kB SEAP reporter activity [2, 6]: 1.02 | NF-kB SEAP reporter activity [2, 7]: 1.09 | NF-kB SEAP reporter activity [2, 8]: 1.05

N#Cc1ncccn1
NF-kB SEAP reporter activity ([1]; library stock concentration (final ~1000-fold dilution): 2 mM, cytotoxicity flag (confluency mask): not cytotoxic, agonist: Imiquimod (TLR7) […]): 1 | NF-kB SEAP reporter activity ([1]; library stock concentration (final ~1000-fold dilution): 2 mM, cytotoxicity flag (confluency mask): not cytotoxic, agonist: MPLA (TLR4) […]): 1

CCn1cc(C(=O)O)c(=O)c2cc(F)c(N3CCN(C)CC3)cc21.CS(=O)(=O)O.O.O
NF-kB SEAP reporter activity [1, 4]: 0.752 | NF-kB SEAP reporter activity [1, 5]: 0.814

CCn1cc(C(=O)O)c(=O)c2cc(F)c(N3CCN(C)CC3)cc21.CS(=O)(=O)O.O.O (library stock concentration (final ~1000-fold dilution): 10 mM)
NF-kB SEAP reporter activity ([2]; agonist: LPS (TLR4) 0.1 ug/mL): 1.38 | NF-kB SEAP reporter activity [2, 6]: 0.867 | NF-kB SEAP reporter activity [2, 7]: 1.01 | NF-kB SEAP reporter activity [2, 8]: 1.01

Cl.Cl.OC(CN1CCN(c2cccc(Cl)c2)CC1)C(c1ccccc1)c1ccccc1 (centres undefined) (library stock concentration (final ~1000-fold dilution): 10 mM)
NF-kB SEAP reporter activity ([2]; agonist: LPS (TLR4) 0.1 ug/mL): 0.841 | NF-kB SEAP reporter activity [2, 6]: 1.02 | NF-kB SEAP reporter activity [2, 7]: 0.761 | NF-kB SEAP reporter activity [2, 8]: 0.956

Cl.Cl.OC(CN1CCN(c2cccc(Cl)c2)CC1)C(c1ccccc1)c1ccccc1 (centres undefined)
NF-kB SEAP reporter activity [1, 4]: 1.33 | NF-kB SEAP reporter activity [1, 5]: 1.04

CC(=O)OC1CC2CCC3C(CCC4(C)C3CC([N+]3(C)CCCCC3)C4OC(C)=O)C2(C)CC1N1CCCCC1 (centres undefined) (library stock concentration (final ~1000-fold dilution): 10 mM)
NF-kB SEAP reporter activity ([2]; agonist: LPS (TLR4) 0.1 ug/mL): 1.04 | NF-kB SEAP reporter activity [2, 6]: 1.02 | NF-kB SEAP reporter activity [2, 7]: 0.945 | NF-kB SEAP reporter activity [2, 8]: 1.01

CC(=O)OC1CC2CCC3C(CCC4(C)C3CC([N+]3(C)CCCCC3)C4OC(C)=O)C2(C)CC1N1CCCCC1 (centres undefined)
NF-kB SEAP reporter activity [1, 4]: 0.939 | NF-kB SEAP reporter activity [1, 5]: 0.965

CCOC(=O)/C=C/c1ccc(O)c(O)c1 (library stock concentration (final ~1000-fold dilution): 10 mM)
NF-kB SEAP reporter activity ([2]; agonist: LPS (TLR4) 0.1 ug/mL): 0.633 and 0.814 | NF-kB SEAP reporter activity [2, 6]: 0.407 and 0.651 | NF-kB SEAP reporter activity [2, 7]: 0.658 and 0.524 | NF-kB SEAP reporter activity [2, 8]: 0.563 and 0.481

NS(=O)(=O)NCCNc1nonc1C(=Nc1ccc(F)c(Br)c1)NO (library stock concentration (final ~1000-fold dilution): 10 mM)
NF-kB SEAP reporter activity ([2]; agonist: LPS (TLR4) 0.1 ug/mL): 1.01 | NF-kB SEAP reporter activity [2, 6]: 0.936 | NF-kB SEAP reporter activity [2, 7]: 0.922 | NF-kB SEAP reporter activity [2, 8]: 0.961

NS(=O)(=O)NCCNc1nonc1C(=Nc1ccc(F)c(Br)c1)NO
NF-kB SEAP reporter activity [1, 4]: 0.862 | NF-kB SEAP reporter activity [1, 5]: 0.907
